The values that follow come from PubChem BioAssay AID2685 (National Center for Advancing Translational Sciences (NCATS), 2010).

Among all 320,000 compounds or so, about 2,100 (0.66%) were called active. About 53% were inconclusive and are not listed. Calls follow the shape of the dose curve; as a rule, active = well fitted inhibition curve with a large enough effect in the signal ratio, with a control signal flat (not every such curve was filed as active); inconclusive = small, poorly fitted or top-dose-only effect, or effect the other way, or a change in a side signal; inactive = flat fitted curve, though single readings scatter; the % refers to the signal ratio. Many of the other results were omitted from the sample, so actives are more common in it than they were.
Potency is read from the fitted curve at half-maximal effect.

A short description of this experiment: qHTS Assay for Lipid Storage Modulators in Drosophila S3 Cells.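 As to cell number change: cells counted by Cell Tracker Red CMTPX staining in the red channel.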 As to lipid storage change, negative = inhibition: % is scaled to controls: 0 for no effect and ±100 for the full control effect. As to conditions: BODIPY lipid droplet fluorescence, 18-24 h, cells fed with added oleic acid; cell number change: measured here: cell count max response; series mostly up to 46.1 µM; lipid storage change, negative = inhibition: at the top concentration. The method, boiled down:
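Laser-scanning cytometry quantifies lipid droplet accumulation (500–530 nm total intensity; droplet/cell object ratio) in oleic acid-fed (400 uM added) Drosophila S3 cells treated with a concentration series. 20 uM Triacsin C defined 100% inhibition.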
A general note: In qHTS, concentration-response curves come from the screen itself.
For `O=C(O)CCC(=O)N1N=C(c2ccco2)CC1c1cccs1` (configuration not stated), the “lipid storage change, negative = inhibition” value was -9.03% (inactive) and the cell number change is -1.36%. `O=C(COC(=O)C1CC2C=CC1C2)NCc1ccccc1Cl` (configuration not stated): the “lipid storage change, negative = inhibition” value was 10.6% (inactive) and the cell number change was 9.83%. For `O=C1Cc2ccccc2N1c1ccccc1`, in that order: 8.9% (inactive) and 11.5%. As to `CCc1nn(CC(=O)NCCCN(CC)CC)c(=O)c2cc3sc(C)cc3n12`, the “lipid storage change, negative = inhibition” value is 11% (inactive) and the cell number change came out at 7.9%. Turning to `Cc1cc2[nH]c(=O)c(=O)[nH]c2cc1S(=O)(=O)Nc1cccc(C)c1C`, the “lipid storage change, negative = inhibition” value was 14.4% (inactive) and the cell number change is -1.15%. On to `O=C(c1c[nH]c(C(=O)C(Cl)(Cl)Cl)c1)c1ccccc1Cl`, for which the Potency is 25.9 µM (active) and the cell number change was determined as -14.7%. Consider `CCN(CC)C(=O)COC(=O)c1ccc(O)cc1`, for which the Potency is 20.6 µM (active) and the cell number change came to 4.39%. On to `CCO[C@H]1OC(C(=O)N2CCN(C)CC2)=C[C@@H](C2CC2)[C@@H]1CCCO`, for which the “lipid storage change, negative = inhibition” value is -7.66% (inactive).

As to `COC(=O)CNC(=O)C1CCN(S(=O)(=O)c2cnc[nH]2)CC1`, the Potency is 0.326 µM (active) and the cell number change was determined as -7.96%.

Consider `CCCCC(CCC(=O)O)(C(=O)OCC)c1csc(Nc2ccccc2)n1` (configuration not stated), for which the “lipid storage change, negative = inhibition” value is 9.89% (inactive) and the cell number change came to 0.537%.

As to `C=CCNC(=O)NC(=O)COC(=O)/C(C#N)=C/c1cc(C)n(CC(C)C)c1C`, the molecule was called inactive and the cell number change came out at 19.6%. As to `COc1ccc(-c2csc(NC(=O)c3cccc(N4C(=O)CCC4=O)c3)n2)cc1OC`, the “lipid storage change, negative = inhibition” value was -8.17% (inactive) and the cell number change was 19.9%. Regarding `Cc1ccc(S(=O)(=O)c2nc(-c3ccccc3Cl)oc2NCCCN2CCOCC2)cc1`, the call was inactive.

With `CC(=O)Nc1ccc(S(=O)(=O)Nc2cccc(-c3ccc4nncn4n3)c2)cc1`, the Potency was 0.731 µM (active) and the cell number change was -19.1%.

`CC(C)N1C/C(=C/c2ccsc2)C(=O)/C(=C/c2ccsc2)C1`: the Potency was 14.6 µM (active) and the cell number change was -15.9%. Regarding `Cc1ccsc1C(=O)Nc1ccc(C(=O)O)cc1`, the molecule was called inactive.

Regarding `CCCCn1c(=O)[nH]c(=O)c2c1nc(-c1ccc(-c3ccccc3)cc1)n2C`, the Potency is 3.66 µM (active) and the cell number change is -2.7%. As to `O=C1N=C2N(CCN3CCCCC3)c3ccccc3N2/C1=C\c1ccc([N+](=O)[O-])o1`, the “lipid storage change, negative = inhibition” value was -28.5% (inactive) and the cell number change was 2.09%. `COc1cc(NC(=O)C2CC(c3c(F)cccc3Cl)=NO2)c(OC)cc1Cl` (configuration not stated): the “lipid storage change, negative = inhibition” value is 15.8% (inactive) and the cell number change was found to be -7.33%. Consider `CC(=O)Nc1cccc(C(=O)/C=C/c2ccc[nH]2)c1`, for which the molecule was called inactive and the cell number change amounted to 9.89%. `CN(C)S(=O)(=O)c1ccc(N2CCCC2)c(C(=O)Nc2ccccc2F)c1`: the “lipid storage change, negative = inhibition” value was 14.2% (inactive) and the cell number change was 25.2%. As to `CC(C)(C)OC(=O)Cn1c(=O)cnc2ccccc21`, the “lipid storage change, negative = inhibition” value was -0.847% (inactive) and the cell number change was 6.02%. Regarding `O=C(Cc1ccccc1)Nc1nc2ccccc2s1`, the “lipid storage change, negative = inhibition” value was -4.4% (inactive) and the cell number change is -15.5%. Consider `COc1ccc(N(C)S(=O)(=O)c2cccc(C(=O)Nc3nnc(C4CC4)s3)c2)cc1`, for which the “lipid storage change, negative = inhibition” value was -3.22% (inactive). For the molecule `COc1ccc(/C=C(\NC(=O)c2ccc(OC)cc2)C(=O)Nc2ccc(C(=O)O)cc2)cc1`, the molecule was called inactive and the cell number change worked out at 11.1%. On to `COc1ccc(-c2cc(C(=O)c3c(N)n(C)c(=O)n(C)c3=O)c3ccccc3n2)cc1`, for which the “lipid storage change, negative = inhibition” value is 15.1% (inactive) and the cell number change was 0.639%. As to `CN(C)S(=O)(=O)c1cccc(-c2nnc(SCC(=O)NCCCCCC(=O)O)n2-c2ccc(F)cc2)c1`, the “lipid storage change, negative = inhibition” value is 8.47% (inactive) and the cell number change is 5.6%. Taken in the same sequence, the figures for `CN1C(=O)/C(=C/c2ccccc2Cl)Sc2ccc(C(=O)NCc3cccnc3)cc21` were 9.31% (inactive) and -7.77%. Consider `CCOC(=O)c1[nH]c(C)c(C(=O)NCCCN2CCOCC2)c1C`, for which the “lipid storage change, negative = inhibition” value was 10.9% (inactive) and the cell number change was 18.3%. Taken in the same sequence, the figures for `COc1ccc(S(=O)(=O)N2CCN(c3ccccn3)CC2)c(OC)c1` were -23.1% (inactive) and -13%. Turning to `CC1CN(S(=O)(=O)c2cccc(C(=O)Nc3ccccc3N3CCCCC3)c2)CC(C)O1` (configuration not stated), the Potency was 23.1 µM (active) and the cell number change was -19.1%.

On to `COC(c1ccccc1)c1nnc(CCC(=O)NCCc2ccc(Cl)cc2)o1` (configuration not stated), for which the Potency is 14.6 µM (active) and the cell number change is -7.97%. Consider `O=C(OCCOCCN=C1NS(=O)(=O)c2ccccc21)c1ccc(F)cc1`, for which the Potency is 1.64 µM (active) and the cell number change is 13.2%. With `Cc1cc(C)n2ncc(C(=O)O)c2n1`, the “lipid storage change, negative = inhibition” value was 16.6% (inactive) and the cell number change was 12.3%. Turning to `COc1ccc(/C(O)=C2/C(=O)C(=O)N(CCCN(C)C)C2c2ccccc2)cc1Cl` (configuration not stated), the Potency is 13 µM (active) and the cell number change is 2.04%.

Turning to `Cc1ccc(-n2ncc3c(=O)[nH]c(SCC(=O)N4CCCc5ccccc54)nc32)cc1`, the molecule was classed as inactive. With `COc1ccccc1C(CC(=O)Nc1ccc(C)c(C)c1)c1ccc(OC(C)C)cc1` (configuration not stated), the “lipid storage change, negative = inhibition” value was -0.923% (inactive) and the cell number change came out at 11.9%. Taken in the same sequence, the figures for `COc1ccc(-n2c(=O)cc(N3CCN(Cc4ccccc4)CC3)[nH]c2=O)cc1` were -0.394% (inactive) and -3.15%. As to `NC(=NCCc1ccccc1)NS(=O)(=O)c1cccs1`, the “lipid storage change, negative = inhibition” value was -3.21% (inactive) and the cell number change was found to be -0.301%. On to `Cc1ccc(S(=O)(=O)Nc2cc(C(C)C)c(O)cc2C)cc1`, for which the “lipid storage change, negative = inhibition” value was 6.78% (inactive) and the cell number change came out at -20%. As for `COc1ccc(/C=C2/SC(=O)N(CC(O)Cn3c4ccccc4c4ccccc43)C2=O)cc1` (configuration not stated), the “lipid storage change, negative = inhibition” value was -0.27% (inactive) and the cell number change was -7.54%. On to `CCOC(=O)CSC1=NC(=O)/C(=C/c2ccc(Br)cc2)S1`, for which the result was inactive and the cell number change was 1.95%. For `COC(=O)CNC(=O)C1CCC(CNS(=O)(=O)c2cccc3nsnc23)CC1` (configuration not stated), in that order: “inactive” and -18.8%. Turning to `Cc1ccc(/C=C2\Oc3cc(OC(=O)N4CCOCC4)ccc3C2=O)cc1`, the molecule was called inactive and the cell number change is 0.311%. For `Cc1nn(-c2ccccc2)c2[nH]c(=O)c(CNc3ccc(N4CCOCC4)cc3)cc12`, the “lipid storage change, negative = inhibition” value was 21.5% (inactive) and the cell number change is -0.634%.

Turning to `Cc1c(OC(C)C(=O)NCC(O)c2ccccc2)ccc2c3c(c(=O)oc12)CCCC3` (configuration not stated), the Potency is 29.1 µM (active) and the cell number change is 9.43%.

As to `COc1nc(C#N)nc(N(C)C)n1`, the “lipid storage change, negative = inhibition” value was -8.69% (inactive) and the cell number change is -4.25%. For the molecule `Cc1ccc(S(=O)(=O)CCC(=O)OCC(=O)N2CCc3ccccc32)cc1`, the call was inactive and the cell number change stood at -18.3%. In the case of `CCOc1ccc(NC(=O)C2CCC(CNc3c(N4CCCCC4)c(=O)c3=O)CC2)cc1` (configuration not stated), the “lipid storage change, negative = inhibition” value was 2.07% (inactive).

On to `CCc1ccc(N(CC(=O)O)S(=O)(=O)c2c(C)noc2C)cc1`, for which the “lipid storage change, negative = inhibition” value is -21% (inactive) and the cell number change is 7.92%. Regarding `CCc1c(C(C)S(=O)(=O)c2ccc(C)cc2)[nH]c(=O)n1-c1ccc(C)cc1` (configuration not stated), the Potency was 29.1 µM (active) and the cell number change was -0.34%. For the molecule `O=C(CCCc1nc2ccccc2s1)N1CCN(c2ccccc2F)CC1`, the “lipid storage change, negative = inhibition” value is 2.32% (inactive) and the cell number change worked out at 22.1%.

For the molecule `COc1ccc(NC(=O)N2CCCC(C(=O)Nc3ccccc3OC)C2)cc1` (configuration not stated), the “lipid storage change, negative = inhibition” value is 28.8% (inactive) and the cell number change was 0.427%. For `COCc1cc(C)nc(SCC(=O)Nc2ccc(N3CCOCC3)cc2)c1C#N`, in that order: 3.29% (inactive) and 5.82%. `O=C(COC(=O)C1CSC2(c3ccc(F)cc3)CCC(=O)N12)NC(=O)NC1CCCC1` (configuration not stated): the result was inactive and the cell number change turned out to be 8.51%. For `Nc1c(C(=O)NCCc2ccccc2)nnn1Cc1ccc(Br)cc1F`, the result was inactive and the cell number change is 2.88%. Consider `COc1ccc(S(=O)(=O)NC2CCCC2)cc1NC(C)=O`, for which the “lipid storage change, negative = inhibition” value was -1.83% (inactive) and the cell number change is 17.4%. As for `COc1ccc(Cl)cc1NC(=O)C(C)OC(=O)C1=NNC(=O)CC1` (configuration not stated), the result was inactive and the cell number change is -0.986%. For `O=C(c1ccc(S(=O)(=O)NCc2ccco2)cc1)N1CCN(Cc2ccccc2F)CC1`, in that order: “inactive” and -10.8%. Turning to `Cc1cc(N/N=C/c2ccc(O)cc2O)nc(N2CCOCC2)n1`, the molecule was classed as inactive and the cell number change was -4.63%. Consider `Cc1ccc(CC(CC(=O)NCCc2ccc3c(c2)OCO3)C(=O)O)cc1` (configuration not stated), for which the “lipid storage change, negative = inhibition” value was -23.3% (inactive). As to `O=C(CCN1C(=O)c2ccccc2C1=O)Nc1ccc(F)cc1F`, the “lipid storage change, negative = inhibition” value was 12.5% (inactive) and the cell number change was 5.85%.

Take `Cc1ccc(SCC(=O)OCc2csc(CC(=O)Nc3ccccc3C)n2)cc1C`: the “lipid storage change, negative = inhibition” value was 12.3% (inactive) and the cell number change was -3.61%. Regarding `Cc1ccc(-c2cc(C(=O)NCCCN3CCCC3)c3ccccc3n2)cc1C`, the “lipid storage change, negative = inhibition” value was -11.6% (inactive).

Consider `CCOc1ccc(/C=C/C2=Cc3c(sc(NC(=O)CSc4n[nH]c(N)n4)c3C#N)C(C)(C)C2)cc1`, for which the Potency was 14.6 µM (active) and the cell number change was -29.6%.
